Data reported in PubChem BioAssay (NCATS).
Results filed as inconclusive are left out. A call without a number means that no potency is given here. The source made the active and inactive calls. Calls follow the shape of the dose curve; as a rule, active = well fitted cell-killing curve with a large enough effect; inconclusive = small, poorly fitted or top-dose-only effect; inactive = flat fitted curve, though single readings scatter.

Test: Identifying Small Molecule Inhibitors of Pancreatic Cancer Stem Cells (SN12C, Adherent) (AID 1259358);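 also: cell survival measured after 48 h of compound exposure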
Conditions: viability/growth inhibition; series mostly up to 46.1 µM
Description: Progenitor-like cancer cells, often referred to as cancer stem cells (CSC), are believed to be the drivers of therapeutic resistance and rapid recurrence. CSCs are postulated to reside in specific niches characterized by low oxygen tension, limited nutrient supply, and high redox load. Selectively targeting CSC, alone or in combination with cytotoxic agents, as a means to produce durable remissions is an appealing concept. Modeling these cells in in vitro setting is an important step in finding new therapies and/or targets. Multiple reports highlight that forcing cells in culture into 3-dimensionaly architectures (spheroids) re-establishes key progenitor-like transcriptional signatures. Pancreatic cancer is among the diseases with the most dismal outlook which is driven, largely, by recurance following front-line therapies. […] In hopes of deriving new insight into the targeting of these pancreatic CSCs we examined three established pancreatic cancer cell lines in cytotoxicity assays versus a collection of approved and investigational drugs. Importantly, we screened these lines as traditional monolayer (2D) and spheroid (3D) formats to gain an appreciation of agents with differential activity.
Multicellular tumor spheroids from Panc1, MiaPaCa-2, and the primary low-passage tissue culture line SB.06 were seeded in stem cell media (SCM) in nonadherent 6-well plates coated with hydrogel (Corning Life Sciences, Chelmsford, Mass) and pancreatic spheres generated for 14 days before screening. Cells were seeded into 1536-well solid-bottom white tissue culture treated Greiner Bio One Plates (789173-F) using a MultiDrop Combi (Thermofisher Scientific) dispenser and a small sterile cassette. One column was media alone to be used as a :"no cells" control. The plates were then covered with sterilized stainless steel gasketed lids from Kalypsys. After allowing cells to attach for 4 hours, 23 nL of test compound or control (negative control DMSO and positive control 9.2 uM Bortezomib-final) were added from a 1536-well polypropylene compound source plate to each well using a 1536 head pin tool from Kalypsys. Cells were then incubated for 48 hours at 37C, 95% relative humidity and 5% CO2. After 48 hours, plates were removed from the incubator and 3 uL of CellTiter-Glo (Promega) was added using an Aurora Flying Reagent Dispenser Bioraptor. Plates were incubated at room temperature for 10 minutes prior to reading the luminescence on the Viewlux (PerkinElmer). The relative luciferase units are used to calculate the percent activity using the activity of DMSO in the cells and no cells columns for normalization of no inhibition and full inhibition respectively.
Potency is read from the fitted curve at half-maximal effect.

| SMILES | Potency |
| --- | --- |
| CC(C)C[C@H](NC(=O)[C@@H](O)[C@H](N)Cc1ccccc1)C(=O)O | inactive |
| COc1ccc(-c2oc3cc(OC)ccc3c2C(=O)c2ccc(C#N)cc2)cc1 | inactive |
| CCCc1nn(C)c2c(=O)[nH]c(-c3cc(S(=O)(=O)N4CCN(C)CC4)ccc3OCC)nc12 | inactive |
| CCN(CC)CCCC(C)Nc1nc(C)cc(Nc2ccc3nc(C)cc(N)c3c2)n1 (stereo not given) | inactive |
| Oc1cccc(-c2nc(N3CCOCC3)c3oc4ncccc4c3n2)c1 | 0.0743 µM (active) |
| CCOC(=O)C1=C[C@@]2(CC)CCCN3CCc4c(n1c1ccccc41)[C@H]32 | inactive |
| CC1(C)Cc2c(-c3ccccc3)c(-c3ccc(Cl)cc3)c(CC(=O)O)n2C1 | inactive |
| Cn1cnc2c(F)c(Nc3ccc(Br)cc3Cl)c(C(=O)NOCCO)cc21 | 1.18 µM (active) |
| CC(C)(Sc1ccc(CCN(CCCCC2CCCCC2)C(=O)NC2CCCCC2)cc1)C(=O)O | inactive |
| COc1ccccc1[C@H](c1cccc2ccccc12)[C@@](C)(C#N)C(=O)N1CCC(c2cccc(C(F)(F)F)c2)CC1 | inactive |
| C[C@H](NC(=O)Cc1cc(F)cc(F)c1)C(=O)N[C@@H]1C(=O)N(C)c2ccccc2-c2ccccc21 | inactive |
| O=C(C1CC1)N1CC[C@@H](Cn2c(-c3ccc(-c4ccc5occc5c4)cc3)nc3cnccc32)C1 | inactive |
| OC[C@H](Cc1ccccc1)Nc1nc(Oc2ccc3c(c2)CCC3)nc2c1ncn2Cc1ccc(-c2ccccc2)cc1 | inactive |
| Cc1cccc(-c2[nH]c(C(C)(C)C)nc2-c2ccc3nccnc3c2)n1 | inactive |
| O=C(OCC#CCSc1nnc(-c2ccc3ccccc3c2)o1)c1cc2ccccc2s1 | inactive |
| CCCS(=O)(=O)Nc1ccc(F)c(C(=O)c2c[nH]c3ncc(-c4ccc(Cl)cc4)cc23)c1F | inactive |
| Clc1ccc(Nc2nnc(Cc3ccncc3)c3ccccc23)cc1 | inactive |
| O=C(NOC[C@H](O)CO)c1ccc(F)c(F)c1Nc1ccc(I)cc1F | 9.35 µM (active) |
| O=C(Nc1ccc(F)c(C(F)(F)F)c1)Nc1nnc(-c2ccncc2)s1 | inactive |
| O=C(O)CCc1ccc(NCc2cccc(Oc3ccccc3)c2)cc1 | inactive |

| SMILES | Potency |
| --- | --- |
| COc1ccc(-c2ccc3c(N4CCOCC4)nc(N4C[C@@H](C)O[C@@H](C)C4)nc3n2)cc1CO | 0.235 µM (active) |
| O=C(Nc1nc2ccccc2n1CCN1CCOCC1)c1cccc([N+](=O)[O-])c1 | inactive |
| C[C@]12CC[C@H](O)CC1=CC[C@@H]1[C@H]2CC[C@]2(C)C(c3cccnc3)=CC[C@H]12 | inactive |
| CC(=O)NC(C)c1ccc(Oc2ccc(OC(C)C)cc2)cc1 (stereo not given) | inactive |
| CCN(CCCO)CCCOc1ccc2c(Nc3cc(CC(=O)Nc4cccc(F)c4)[nH]n3)ncnc2c1 | inactive |
| COc1nc(-c2ccc3c(c2)OCO3)n(-c2ccc(NC(=O)CSc3ccccc3)cc2)n1 | inactive |
| COc1ccccc1-c1cccc(-c2c(O)c3cc(C#N)c(Cl)cc3[nH]c2=O)c1 | inactive |
| COc1ccc2c3n(c(=NC(=O)c4cccnc4)nc2c1OC)CCN3 | 3.72 µM (active) |
| O=C(Nc1cccnc1)N1CCC(Cc2cccc(Oc3ccc(C(F)(F)F)cn3)c2)CC1 | inactive |
| COc1ccc(-c2c(-c3ccc(O)cc3O)n[nH]c2C)cc1 | inactive |
| C[C@@H]1C[C@H]2[C@@H]3CCC4=CC(=O)C=C[C@]4(C)C3(F)[C@@H](O)C[C@]2(C)[C@@]1(O)C(=O)CO (stereo not given in full) | inactive |
| CC(c1cc2ccccc2s1)N(O)C(N)=O (stereo not given) | inactive |
| Cc1cccc(-c2nn(C(=S)Nc3ccccc3)cc2-c2ccnc3ccccc23)n1 | inactive |
| CCCc1nc2c(C)cc(-c3nc4ccccc4n3C)cc2n1Cc1ccc(-c2ccccc2C(=O)O)cc1 | inactive |
| Cc1c(CCOc2ccc(C(=O)O)cc2)c2cc(Cl)ccc2n1C(c1ccccc1)c1ccccc1 | inactive |
| Nc1nc2ccc(OC(F)(F)F)cc2s1 | inactive |
| Cc1ccc2c(c1)C(=O)[C@@]1(O)CCN(c3ccccc3)C1=N2 | inactive |
| Nc1nccc(-c2ccc3noc(-c4ccc(Cl)cc4)c3c2)n1 | inactive |
| CN(C)c1ccc(C2Nc3ccc4ccccc4c3C3=C2C(=O)CC(C)(C)C3)cc1Br (stereo not given) | inactive |
| CC1(C)CNc2cc(NC(=O)c3cccnc3NCc3ccncc3)ccc21 | inactive |
